This excerpt belongs to a sample that is enriched for hits.
LmPK inh – blocks Leishmania mexicana pyruvate kinase activity. purified LmPK, Kinase-Glo ATP luminescence, 1 h. Potency, µM (titrated, usually from 57.5 µM), for inactives: at the highest dose activity change, negative = inhibition, most hits filed as inhibitors. actives 0.37% (n = 290,000); note: potency is the fitted concentration of half-maximal effect; % is set by controls: 0 for no effect and ±100 for the full control effect
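Screened at intermediate enzyme activity to detect both inhibitors and activators: LmPK at 0.1 nM, with a 0.5 nM enzyme column as activation reference. PEP 0.5 mM, ADP 0.1 mM; ATP detected by luminescence after 1 h.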
Giardia FBPA inh-1 – Giardia lamblia aldolase inhibition. AID 2451. purified Giardia FBPA. Potency, µM (doses to about 59.6 µM), inactives show at the top dose activity, negative = inhibition, actives largely listed as inhibitors. A8B2U2. actives 0.71% (n = 290,000); note: potency is the fitted concentration of half-maximal effect; % is set by controls: 0 for no effect and ±100 for the full control effect; nearly all actives have a fitted effect of over 55% in size
Target sequence (A8B2U2 whole entry, looked up): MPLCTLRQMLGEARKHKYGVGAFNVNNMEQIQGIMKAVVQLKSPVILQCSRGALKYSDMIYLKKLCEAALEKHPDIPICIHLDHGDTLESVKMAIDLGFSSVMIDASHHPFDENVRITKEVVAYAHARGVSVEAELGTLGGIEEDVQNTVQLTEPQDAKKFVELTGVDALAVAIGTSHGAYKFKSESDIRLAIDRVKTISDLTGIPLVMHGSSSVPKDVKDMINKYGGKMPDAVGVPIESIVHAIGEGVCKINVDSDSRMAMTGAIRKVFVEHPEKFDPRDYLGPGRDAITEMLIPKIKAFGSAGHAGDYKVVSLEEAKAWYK
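Giardia FBPA (40 nM reagent) was preincubated 10 min at RT with compound (up to 57.5 uM final), then substrate plus GAPDH/TPI/NAD/arsenate coupling system with diaphorase/resazurin was added; resorufin fluorescence (525/598 nm) was read after 20 min.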
Cycloheximide cs – counter-screen hit for Shiga toxin inhibitors, cycloheximide | max response, % | actives 12% (n = 300,000) | AID 2314 | cell reporter, cycloheximide protein synthesis inhibition counterscreen; in the data active = max response mostly above about 13%, no sharp cut-off; inactive = mostly below about 14%; note: read at 38.3 µM for the half of the compounds with a filed dose; 0% is about no effect
Sm TGR block – blocks Schistosoma mansoni thioredoxin glutathione reductase. Q962Y6. purified TGR, DTNB reduction, TNB absorbance 405 nm. Potency, µM (series often up to 114 µM), for inactives: top-dose activity change, negative = inhibition, most hits filed as inhibitors. actives 3% (n = 360,000); note: potency is the fitted concentration of half-maximal effect; % is set by controls: 0 for no effect and ±100 for the full control effect; nearly all actives have a fitted effect of over 60% in size
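First, TGR (20 nM dispensed) and NADPH were mixed with compound. Second, a 15 min room-temperature incubation followed. Third, further NADPH and then DTNB were added to start the reaction. Finally, TNB absorbance was monitored kinetically.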
Tb PYK inh – T. brucei pyruvate kinase inhibition | Potency, µM (highest dose often 76.8 µM), for the others: at the top dose activity, negative = inhibition, usual class: inhibitors | actives 0.12% (n = 410,000) | AID 624173 | TbPYK enzyme, Kinase-Glo Plus ATP luminescence, 45 min; note: potency is the fitted concentration of half-maximal effect; % is set by controls: 0 for no effect and ±100 for the full control effect; nearly all actives have a fitted effect of over 50% in size
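In this concentration-response screen, enzyme-free wells defined baseline while DMSO plates tracked drift. Each reaction combined TbPYK, substrate, compound and 130 uM ADP for 45 min at room temperature. Kinase-Glo Plus luminescence gave the signal.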
Shiga toxin inh – Shiga toxin inhibition; inhibition, % at 38.7 µM; actives 9.2% (n = 290,000); Vero cells, Shiga toxin protein synthesis inhibition reporter; in the data active = inhibition mostly above about 28%, no sharp cut-off; inactive = mostly below about 43%; note: 0% is about no effect
Giardia growth – blocks growth of Giardia lamblia trophozoites. shares compounds with Giardia FBPA inh-1. Giardia lamblia trophozoite growth inhibition. Potency, µM (highest dose often 57.5 µM), for inactives: at the highest dose activity change, negative = inhibition, actives largely listed as inhibitors. actives 5% (n = 1,500). AID 2785;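 note: potency is the fitted concentration of half-maximal effect; trophozoites exposed to compound for 48 h at 37 °C; % is set by controls: 0 for no effect and ±100 for the full control effect; nearly all actives have a fitted effect of over 70% in size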
Mammalian tox – counter-screen for Giardia aldolase inhibitors: mammalian cell toxicity; Potency, µM (highest dose often 57.5 µM), without a hit: at the top dose viability change, negative = toxicity, most hits filed as inhibitors; AID 2786; actives 4% (n = 1,500); shares compounds with Giardia FBPA inh-1; mammalian cell viability counter-screen, qHTS;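 note: Chinese hamster ovary cells used as mammalian cytotoxicity surrogate; viability measured as cellular ATP by luminescence; potency is the fitted concentration of half-maximal effect; compound exposure lasted 48 h before reading; % is set by controls: 0 for no effect and ±100 for the full control effect; nearly all actives have a fitted effect of over 60% in size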
Giardia FBPA inh-2 – confirmation of Giardia fructose-bisphosphate aldolase inhibitors | shares compounds with Giardia FBPA inh-1 | purified Giardia aldolase enzyme activity, qHTS | Potency, µM (highest dose often 57.5 µM), for the others: at the top dose activity change, negative = inhibition, hits mostly inhibitors | actives 5% (n = 1,500); note: potency is the fitted concentration of half-maximal effect; % is set by controls: 0 for no effect and ±100 for the full control effect; nearly all actives have a fitted effect of over 45% in size
Rabbit aldolase – rabbit FBP aldolase inhibition by Giardia aldolase hits; shares compounds with Giardia FBPA inh-1; Rabbit muscle FBPA enzyme inhibition, selectivity counter-screen; Potency, µM (series often up to 57.5 µM), without a hit: top-dose activity, negative = inhibition, hits mostly inhibitors; actives 4% (n = 1,500); note: potency is the fitted concentration of half-maximal effect; % is set by controls: 0 for no effect and ±100 for the full control effect; nearly all actives have a fitted effect of over 60% in size
Target sequence (P00883 whole entry, looked up): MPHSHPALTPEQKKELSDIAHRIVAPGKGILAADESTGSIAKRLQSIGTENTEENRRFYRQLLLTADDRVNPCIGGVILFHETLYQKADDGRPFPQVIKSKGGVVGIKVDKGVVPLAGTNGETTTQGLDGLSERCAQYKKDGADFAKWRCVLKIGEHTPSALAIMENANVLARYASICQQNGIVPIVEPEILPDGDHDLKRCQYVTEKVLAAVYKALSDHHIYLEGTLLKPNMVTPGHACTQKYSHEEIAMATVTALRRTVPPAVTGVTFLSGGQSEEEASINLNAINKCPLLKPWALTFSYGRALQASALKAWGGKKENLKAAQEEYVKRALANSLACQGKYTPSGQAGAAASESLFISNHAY
GAPDH counter – GAPDH inhibition flagged for Giardia aldolase hits; shares compounds with Giardia FBPA inh-1; GAPDH coupling enzyme counterscreen, biochemical, qHTS; Potency, µM (titrated, usually from 57.5 µM), inactives show top-dose activity change, negative = inhibition, hits mostly inhibitors; actives 6% (n = 1,500); AID 2795; note: potency is the fitted concentration of half-maximal effect; % is set by controls: 0 for no effect and ±100 for the full control effect; nearly all actives have a fitted effect of over 55% in size
Starred values were filed as active, the others as inactive; ? = inconclusive; nt = no result given; ! = repeats disagree; [ ] = another dose, or the depositor's remark. Unless noted, calls come from the whole dose curve; as a rule, active = well fitted curve in the direction sought with a large enough effect; inconclusive = small, poorly fitted or top-dose-only effect, or another doubt; inactive = no such curve, though single readings can be large; an effect the other way counts as inactive or inconclusive.

SMILES	LmPK inh	Giardia FBPA inh-1	Cycloheximide cs	Sm TGR block	Tb PYK inh	Shiga toxin inh	Giardia growth	Mammalian tox	Giardia FBPA inh-2	Rabbit aldolase	GAPDH counter
C=C(C)C(=O)OCCOCC	nt	15%	-4	nt	nt	-2	nt	nt	nt	nt	nt
CC(=O)N1CCC(=NNc2nc3ccccc3[nH]2)CC1	-4%	18µM*	31*	0%	6%	35*	?	0%	-10%	-6%	3%
CCN(C(=O)c1c(C)cc(=O)oc1C)c1ccc2c(c1)OCO2	-3%	-5%	-2	0%	0%	-4	nt	nt	nt	nt	nt
Cc1ccc(NC(=O)CN(C)CC(=O)Nc2ccccc2Oc2ccccc2)cc1	-14%	13µM*	-2	8%	11%	-19	-26%	-5%	-1%	-3%	3%
COc1ccc(/C=N/N2CCN(c3ccc(Cl)cc3)CC2)cc1	0%	-5%	-2	7%	?	nt	nt	nt	nt	nt	nt
CC(=O)N1CCN(CC(O)COc2ccc(Br)cc2)CC1 (stereo not drawn)	1%	28µM*	-2	-16%	13%	-5	?	8%	4%	13%	2%
O=C(O)c1ccccc1C=NNc1ccc([N+](=O)[O-])cn1	nt	nt	nt	nt	-3%	nt	nt	nt	nt	nt	nt
CC1CN(C(=O)/C=C/c2ccc3c(c2)OCO3)CC(C)O1 (stereo not drawn)	3%	-7%	1	1%	-2%	11	nt	nt	nt	nt	nt
COc1ccc(OC)c(-n2c3c(cc(-c4nc(-c5ccc(Cl)cc5)cs4)c2=O)C(=O)CC(C)(C)C3)c1	nt	nt	nt	39%	-9%	nt	nt	nt	nt	nt	nt
CN(Cc1ccccc1)C(=O)CSc1nc2ccccc2n1Cc1ccccc1F	nt	nt	nt	1%	-6%	nt	nt	nt	nt	nt	nt
CCOc1ccc(NC(=O)N(Cc2ccc(CC)cc2)Cc2cn[nH]c2-c2ccc(OC)cc2)cc1	nt	nt	nt	3%	-1%	nt	nt	nt	nt	nt	nt
COc1ccccc1NCC(O)COc1ccc(C(C)(C)C)cc1 (stereo not drawn)	-2%	18µM*	-2	24%	-2%	18	?	9%	-12%	-1%	-12%
COC(=O)c1ccc2[nH]c(C)cc(=O)c2c1	0%	10%	-3	3%	-2%	30	nt	nt	nt	nt	nt
CC1CCCCN1S(=O)(=O)c1ccc(C(=O)Nc2nnc(-c3ccncc3)o2)cc1 (stereo not drawn)	7%[11.5 µM]	5µM*	4	-6%	-1%	-5	?	?	4%	13%	8%
O=C1ON=C(c2ccccc2)/C1=C/c1ccc(O)c(O)c1	?	4µM*	-4	5µM*	-29%	-5	?	-14%	-25%	-19%	2%
Cc1oc(CSCCSCc2cc(C(=O)O)c(C)o2)cc1C(=O)O	2%	14µM*	-1	?	13%	nt	61%	9%	-1%	-7%	11%
O=C1/C(=C/c2ccc(C(=O)O)cc2)CCC/C1=C\c1ccc(C(=O)O)cc1	-5%	17%	-3	-15%	1%	-1	nt	nt	nt	nt	nt
COc1ccc(CCCC(=O)N/N=C/c2ccccc2OC)cc1	8%	16µM*	12	10%	-6%	2	-12%[10.4 µM]	-12%	?	40µM*	25µM*
COc1cccc(C(=O)NC(=S)Nc2ccccc2N2CCCCC2)c1	-7%	16µM*	4	5%	-12%	25	?	-22%	-3%	-2%	7%
COc1cc(C(=O)O/N=C2/C=C(C)C(=O)C=C2C)cc(OC)c1OC	1%	6.3µM*	-1	-9%	-4%	-6	5%[10.4 µM]	-29%	14µM*	6.3µM*	3.2µM*
COc1ccc(C(=O)OCC(=O)Nc2ccc3c(c2)OCO3)cc1S(=O)(=O)N1CCOCC1	nt	nt	nt	-22%	11%	nt	nt	nt	nt	nt	nt
CCOc1ccccc1CN1CCC(N2CCOCC2)CC1	-5%	8.9µM*	-5	-25%	-7%	-13	21%[38.3 µM]	-13%	?	13%	-8%
COc1ccc2c(C(=S)N(C)CC(=O)O)cccc2c1C(F)(F)F	nt	nt	nt	nt	-7%	nt	nt	nt	nt	nt	nt
CC(=O)NS(=O)(=O)c1ccc(NC(=O)c2ccccn2)cc1	3%	-15%	-1	-8%	3%	11	nt	nt	nt	nt	nt
Cc1cc(-c2nnc(CCC(=O)N(CC3CC3)CC3CCCO3)o2)no1 (stereo not drawn)	-4%	3%	1	0%	-3%	4	nt	nt	nt	nt	nt

Screening results: PubChem BioAssay, National Center for Advancing Translational Sciences (NCATS)
